Structures are written as SMILES. Active and inactive are the calls of the source. Rule for the calls: active = hit-call score of the fitted dose curve at least 0.9, where 1 is the maximum; inactive = score below 0.9.

This assay in a line: ATG_CRE_CIS: Attagene CIS-FACTORIAL HepG2 Assay for human cAMP Responsive Element (CRE) binding protein 3 (AID 2282926). The settings on record: HepG2 CRE cis-reporter, Attagene multiplexed mRNA; actives raise or lower the signal. In outline:
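Human liver HepG2, transient MRTU transfection, 24 h compound exposure. Total RNA → oligo(dT) RT → PCR → 6-FAM primer extension → HpaI cut → CE. Activity called both directions vs DMSO.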
For the compound `NNCCO`, the call was inactive.
Still for that read-out and setting: in the case of `ClCCN1CCOCC1` it was “inactive”.
Broadly, the AC50 is the concentration giving half of the maximal activity seen. As for `C[C@@H]1O[C@@H](O[C@H]2C[C@@H](O)[C@]3(CO)[C@H]4[C@H](O)C[C@]5(C)[C@@H](C6=CC(=O)OC6)CC[C@]5(O)[C@@H]4CC[C@]3(O)C2)[C@H](O)[C@H](O)[C@H]1O`, the half-maximal activity concentration (AC50) is 0.512 µM (active).
For the compound `CCOP(=O)(OCC)OC(=CCl)c1ccc(Cl)cc1Cl`, the call was inactive.
As for `O=C(CCl)Nc1ccccc1`, the half-maximal activity concentration (AC50) was 13.2 µM (active).
With `O=[N+]([O-])c1cccc2ccccc12`, the call was inactive.
As to `O=C1C[C@@H]2OCC=C3CN4CC[C@]56c7ccccc7N1[C@H]5[C@H]2[C@H]3C[C@H]46`, the outcome was inactive.
The same measure, in the same setting: in the case of `CCOP(=S)(OCC)OP(=S)(OCC)OCC` it was “inactive”; in that of `CC(C)(c1ccc(O)c(-c2ccccc2)c1)c1ccc(O)c(-c2ccccc2)c1`, “inactive”.
For the compound `CC1(C)[C@H](C(=O)O[C@H](C#N)c2cccc(Oc3ccccc3)c2)[C@@H]1/C=C(\Cl)C(F)(F)F`, the result was inactive.
On the same count and under the same terms, in the case of `CC(C)(c1ccccc1)c1cc(-n2nc3ccccc3n2)c(O)c(C(C)(C)c2ccccc2)c1` it was “inactive”.
Same read-out and setting: in the case of `FC(F)OCC(F)(F)C(F)(F)F` it was “inactive”.
Take `CCN(N=O)C(N)=O`: the compound was called inactive.
On the same count and under the same terms, in the case of `Oc1ccc(Cc2ccc(O)cc2)cc1` it was “inactive”; in that of `CCOc1ccc(N)cc1`, “inactive”.
Take `CCCCOP(=O)(CCCC)OCCCC`: the result was inactive.
`O=C(CBr)c1ccc(O)cc1`: the result was inactive.
In the case of `ClCc1ccccc1CCl`, the AC50 is 9.56 µM (active).
As to `N#CCCC(Br)(C#N)CBr` (centres undefined), the AC50 is 53.5 µM (active).
Take `c1cc[c]([Sb]([c]2ccccc2)[c]2ccccc2)cc1`: the call was inactive.
Still for that read-out and setting: in the case of `O=[N+]([O-])c1cc([As](=O)(O)O)ccc1O` it was “inactive”; in that of `CC(C=O)Cc1ccc2c(c1)OCO2` (centres undefined), “inactive”; in that of `CCCCOC(C)=O`, “inactive”.
As to `O=S(=O)(C(Cl)(Cl)Cl)C(Cl)(Cl)Cl`, the AC50 is 15.2 µM (active).
Regarding `OC[C@@H](O)[C@H]1O[C@@H]2O[C@H](C(Cl)(Cl)Cl)O[C@@H]2[C@H]1O`, the outcome was inactive.
Take `C=CC(Cl)CCl` (centres undefined): the result was inactive.
Still for that read-out and setting: in the case of `CC(C)(C1CCC(O)CC1)C1CCC(O)CC1` (centres undefined) it was “inactive”; in that of `CCNc1nc(NCC)nc(SC)n1`, “inactive”; in that of `O=c1[nH]c(=O)n(Cl)c(=O)n1Cl`, “inactive”.
As for `C=CCOC(N)=O`, the compound was called inactive.
Same read-out and setting: in the case of `N#CS` it was “inactive”.
Consider `CCCCC(CC)C(=O)Cl` (centres undefined), for which the outcome was inactive.
Same read-out and setting: in the case of `O=S1(=O)OC(c2cc(Br)c(O)c(Br)c2)(c2cc(Br)c(O)c(Br)c2)c2ccccc21` it was “inactive”; in that of `O=C=Nc1ccc(Cl)cc1`, “inactive”; in that of `CC(C)(C)c1cc([N+](=O)[O-])cc(C(C)(C)C)c1O`, “inactive”.
On to `Cc1cc(Cl)ccc1OC(C)C(=O)O` (centres undefined), for which the compound was called inactive.
Consider `C[N+](C)(C)Cc1ccccc1`, for which the outcome was inactive.
The same measure, in the same setting: in the case of `CCOP(=S)(OCC)Oc1ccc(Cl)cc1Cl` it was “inactive”.
Turning to `Fc1cccc(Cl)c1CCl`, the AC50 was 41.8 µM (active).

(Values after PubChem BioAssay (EPA / NIEHS).)
